PLK1 PBD inh – blocks phosphopeptide binding to human PLK1 polo-box domain; P53350; Plk1 PBD binding of FITC phosphopeptide, fluorescence polarization; Potency, µM, for the others: max response, negative = inhibition, usual class: inhibitors; 360,000 tested, 2.8% active; note: potency is the fitted concentration of half-maximal effect; series mostly up to about 57 µM; % is set by controls: 0 for no effect and ±100 for the full control effect; nearly all actives have a fitted effect of over 65% in size
KAT2A inh – inhibitors of human GCN5L2 histone acetyltransferase. Q92830. GCN5L2 HAT assay, ThioGlo1 CoA-SH fluorescence. Potency, µM (top dose mostly 58.9 µM), for inactives: at the top dose activity change, negative = inhibition, actives largely listed as inhibitors. 390,000 tested, 0.21% active. AID 504327; note: potency is the fitted concentration of half-maximal effect; % is set by controls: 0 for no effect and ±100 for the full control effect
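Compounds, pin-transferred from DMSO stocks, meet 20nM GCN5L2 for 15 min before the reaction begins with H3(1-25) peptide (75uM) and acetyl-CoA (70uM). Thiol-reactive ThioGlo1 reports CoA release over 20 min at room temperature.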
Rango release inh – prevents RanGTP from dissociating the Rango-importin beta complex. O95149+P62826. Biochemical FRET Rango-importin beta, RanGTP-induced dissociation. Potency, µM (top dose mostly 46.1 µM), for the others: top-dose activity change, negative = inhibition. 340,000 tested, 0.071% active; calls by dose curve; note: potency is the fitted concentration of half-maximal effect; % of control where 0% means no effect; nearly all actives have a fitted effect of over 45% in size
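Two FRET readings bracket the reaction: one 5 min after compound meets Rango–importin beta, another 45 min after RanGTP-RCC1 (0.6 uM Ran, 0.2 uM RCC1, 2 mM GTP) is added. Only the second defines inhibition.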
PI5P4K alpha inh – inhibitors of human PI5P4K alpha; PI5P4Kalpha enzyme, ADP-Glo luminescence, 60 min; active compounds read low; max response, %; 330,000 tested, 1.2% active; P48426; active = max response of -50% or lower; inconclusive = between -30% and -50%; inactive = -30% or higher; note: value at the top dose of about 77 µM; % is set by controls: 0 for no effect and ±100 for the full control effect
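Reactions run in 0.038 M HEPES pH 7.4, 0.28 mM EGTA, 0.1% CHAPS and 5% DMSO, with PI5P4Kalpha, substrate, compound and 5 microM ATP final, one hour at room temperature. Readout is ADP-Glo luminescence.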
Rango complex inh – prevents formation of the Rango-importin beta complex | Q14974 | 340,000 tested, 0.031% active | AID 540263 | Potency, µM (highest dose often 92.2 µM), for the others: at the top dose inhibition of complex formation | Rango CFP/YFP FRET sensor + importin beta, 45 min; calls by dose curve;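 note: potency is the fitted concentration of half-maximal effect; 0% = DMSO wells and 100% = buffer wells lacking importin beta; nearly all actives have a fitted effect of over 15% in size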
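Inhibition scored from the CFP 486 nm/YFP 530 nm FRET ratio 45 min after adding 0.125 microM importin beta to 50 nM Rango biosensor preincubated 5 min with compound (room temperature, PBS with DTT, Tween-20, BSA). No-importin wells as positive control.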
VDR inh – vitamin D3 receptor (human) inhibition; P11473; VDR-SRC2-3 peptide fluorescence polarization, 2 h; Potency, µM, for the others: max response, negative = inhibition, usual class: inhibitors; 400,000 tested, 0.93% active; note: potency is the fitted concentration of half-maximal effect; % is set by controls: 0 for no effect and ±100 for the full control effect
Target sequence (P11473 whole entry, looked up): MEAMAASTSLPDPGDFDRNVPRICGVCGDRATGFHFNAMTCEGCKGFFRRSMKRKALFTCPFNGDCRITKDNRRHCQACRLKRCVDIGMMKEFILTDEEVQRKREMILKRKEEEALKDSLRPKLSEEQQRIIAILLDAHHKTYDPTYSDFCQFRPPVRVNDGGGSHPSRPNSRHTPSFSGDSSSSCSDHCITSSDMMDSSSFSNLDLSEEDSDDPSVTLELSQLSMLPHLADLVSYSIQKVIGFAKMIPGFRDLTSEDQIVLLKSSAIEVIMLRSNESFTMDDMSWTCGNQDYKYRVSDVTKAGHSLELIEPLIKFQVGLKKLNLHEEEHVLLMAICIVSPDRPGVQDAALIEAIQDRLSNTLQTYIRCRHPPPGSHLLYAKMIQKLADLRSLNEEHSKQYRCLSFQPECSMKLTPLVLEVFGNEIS
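Reagent solutions, kept cold and dark, are dispensed first; compounds are then pinned in at 23 nl, plates briefly spun, and incubated 2 h at ambient temperature. Inhibition of VDR–SRC2-3 peptide binding is read by fluorescence polarization.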
Starred values were filed as active, the others as inactive; u = inconclusive; x = no result given. A selection: hits, their analogues and other compounds. The true share with any hit is near 3.6%. Unless noted, calls come from the whole dose curve; as a rule, active = well fitted curve in the direction sought with a large enough effect; inconclusive = small, poorly fitted or top-dose-only effect, or another doubt; inactive = no such curve, though single readings can be large; an effect the other way counts as inactive or inconclusive.

SMILES	PLK1 PBD inh	KAT2A inh	Rango release inh	PI5P4K alpha inh	Rango complex inh	VDR inh
COc1cc(/C=C(\C#N)C(N)=O)cc(CSc2nc3ccccc3s2)c1O	x	28µM*	x	x	x	-16%
O=C(NCc1ccco1)c1ccc2c(c1)N(Cc1ccc(F)cc1)C(=O)c1ccccc1S2=O (stereo not drawn)	x	-7%	x	x	x	-10%
Fc1ccc(C2=CC(c3ccco3)n3ncnc3N2)cc1 (stereo not drawn)	-26%	-2%	u	9	u	-21%
Cc1ccc(NC(=O)CCC(=O)OCc2ccc(Br)cc2)cc1	27µM*	-1%	23%	6	0%	-27%
COc1ccc(NC(=O)C(=O)NCC2(c3ccccc3)CCCC2)c(OC)c1	x	-6%	x	x	x	-2%
O=C(c1cccc(Cl)c1Cl)N(Cc1ccco1)Cc1cccs1	x	x	x	x	x	79µM*
CNC(=O)c1ccc(NC(=O)COc2ccc(-c3nn(C)c(=O)c4ccccc34)cc2)cc1	x	-2%	x	x	x	-5%
COc1c(O)cc(O)cc1O	x	1%	x	x	x	5%
CCOc1ccccc1NC(=O)C1CCCN(S(=O)(=O)c2cccs2)C1 (stereo not drawn)	x	-10%	x	x	x	-6%
Cc1ccc(-n2c(=O)c3c(cnn3C)n(Cc3ccccc3F)c2=O)cc1	x	-6%	x	x	x	3%
CC(=O)N1CCc2c(sc(NC(=O)CN3C(=O)CCC3=O)c2C(N)=O)C1	u	-8%	-27%	-76*	u	u
CCCCN(CC)CCNC(=O)C1CCN(c2nnc(C)c3c(C)n(-c4ccc(C)cc4)nc23)CC1	x	-2%	x	x	x	10%
O=c1c2cc([N+](=O)[O-])ccc2sn1-c1ccccc1	2.7µM*	x	x	-100*	x	x
c1ccc(-c2cccc(N3CCCC4(CCNCC4)C3)c2)cc1	x	-4%	x	x	x	50µM*
Cc1ccc(NC(=O)c2ccc(CN3CC(=O)N4CCCCC4C3=O)cc2)cc1C (stereo not drawn)	x	-7%	x	x	x	12%
O=[N+]([O-])c1ccc(/C=N/NC(=S)Nc2ccccc2)o1	u	4%	-18%	-60*	-4%	-7%
CC(=O)N1c2ccc(S(=O)(=O)NCc3ccc(Cl)cc3)cc2CC1C (stereo not drawn)	x	-4%	x	x	x	5%
O=C(O)c1csc(-c2cccc(Cl)c2)n1	27µM*	4%	10%	-10	0%	-23%
CCc1ccc(C2CC(=O)c3c([nH]c(C(=O)OCC4CCCCC4)c3C)C2)cc1 (stereo not drawn)	x	3%	x	x	x	-4%
CCCCn1c(N)c(N(Cc2ccccc2OC)C(=O)CCSC)c(=O)[nH]c1=O	-2%	-4%	-6%	7	1%	-4%
O=C(O)Cn1cc(C(=S)N2CCOCC2)c2ccccc21	24µM*	-14%	12%	x	0%	u
COc1ccc(N(C(=O)COc2c(C)cccc2C)S(=O)(=O)c2ccc(Cl)cc2)cc1	x	-8%	x	x	x	16%
CCCCCCCCCCCCCCCC(=O)OCC(O)C1OC(=O)C(O)=C1O (stereo not drawn)	x	8.9µM*	x	x	x	5µM*
c1ccc(OCc2nn3c(Cn4cnc5ccccc54)nnc3s2)cc1	24µM*	-1%	2%	x	1%	u
COCO[C@H]([C@@H](C)C=C(Br)Br)[C@@H](C)COCc1ccc(OC)cc1	x	x	x	x	x	-7%
SMILES	PLK1 PBD inh	KAT2A inh	Rango release inh	PI5P4K alpha inh	Rango complex inh	VDR inh
Cc1cccc(-c2nc3ccccc3c(=O)n2N)c1	u	-2%	13%	1	-1%	11%
Cc1ccc(C=C2C(=O)c3ccccc3C2=O)o1	-25%	-2%	12%	u	-2%	-5%
CC1CCc2nn(CC(=O)NCc3ccco3)cc2C1 (stereo not drawn)	30µM*	-7%	25%	-3	4%	-12%
CC12CCC(C[N+](C)(C)C1)C2(C)C (stereo not drawn)	-17%	-15%	14%	-8	2%	-1%
CCc1cc2c(-c3ccccc3)cc(=O)oc2cc1OC(=O)c1cccs1	3%	-4%	5.2µM*	6	u	-16%
CCN(CC)c1ccc(NC(=O)C2CCCN(S(=O)(=O)c3ccc4c(c3)oc(=O)n4C)C2)c(C)c1 (stereo not drawn)	x	0%	x	x	x	-4%
NCCOB(c1ccccc1)c1ccccc1	x	u	x	x	x	14µM*
O=C(O)c1cc2ccc(O)cc2oc1=O	-8%	x	x	-3	x	x
CCCn1c(NC(=O)c2ccc(C)cc2)nc2ccccc21	27µM*	-1%	-5%	-3	0%	-20%
CC(C)OC(=O)c1c(N)sc2c1CCCC2	24µM*	x	-3%	x	-1%	u
CC(=O)Nc1ccc(NC(=O)CC(C)n2ccc(C)n2)cc1 (stereo not drawn)	x	-2%	x	x	x	-2%
CC(=O)Nc1cccc(C(=O)N/N=C/c2cccnc2)c1	24µM*	0%	26%	-26	u	-6%
COc1ccc(C(=O)NCc2ccc3c(c2)CCN3C(=O)c2cccc(C)c2)cc1OC	x	-1%	x	x	x	7%
CC1=CC(=O)C(C(C)C)=C/C1=N\OC(=O)c1cccc2nc(C)oc12	-29%	24%	23%	7	-2%	-15%
Cc1ccc(C)c(NC(=O)CCc2nc3cccnc3n2Cc2cccs2)c1	x	-3%	x	x	x	-2%
S=c1[nH]nc(Cc2cccc3ccccc23)o1	-12%	-2%	1%	4	1%	-1%
COc1cccc(NC(=O)CSc2nc3ccc(NC(=O)c4ccco4)cc3s2)c1	x	-5%	x	x	x	15%
COc1ccc(-c2csc3nc(-c4cccnc4)nc(Cl)c23)cc1OC	27µM*	-9%	-14%	-24	-1%	u
CNc1ccccc1C(C)(C)c1cc(C)[nH]n1	8.4µM*	-11%	-13%	-18	7%	u
COc1ccc(Br)cc1C(=O)NC(=S)Nc1ccc(Cl)c(C(=O)O)c1	12µM*	-5%	1%	-65*	0%	-7%
O=C(CSc1cccc[n+]1[O-])c1cccs1	24µM*	-5%	-3%	5	-5%	7%
Cc1ccccc1NC(=O)Cn1c(=O)n(CCC(=O)NCc2ccc3c(c2)OCO3)c(=O)c2sccc21	x	2%	x	x	x	11%
O=C1CC(c2ccc3c(c2)OCCO3)Oc2ccc([N+](=O)[O-])cc21 (stereo not drawn)	-17%	-6%	-17%	1	4%	20µM*

Screening results as filed in PubChem BioAssay.
